Source: PubChem BioAssay (National Center for Advancing Translational Sciences (NCATS))
A selection: hits, their analogues and other compounds. The true share with any hit is near 4.1%.
FMDV antiviral – High Throughput Screening for Foot and Mouth Disease Virus Antivirals. FMDV antiviral cell-based qHTS. Potency, µM (doses to about 57.9 µM), for inactives: top-dose activity change, negative = inhibition, actives largely listed as inhibitors. actives 1.2% (n = 410,000); calls by dose curve; tested in HEK293T cells; note: read-out not given here; nearly all actives have a fitted effect of over 45% in size
Sm TGR inh – qHTS Assay for the Inhibitors of Schistosoma Mansoni Peroxiredoxins. Potency, µM (titrated, usually from 114 µM), inactives show at the top dose activity change, negative = inhibition, actives largely listed as inhibitors. actives 3% (n = 360,000). AID 485364, 2010. Schistosoma mansoni thioredoxin glutathione reductase (TGR), Q962Y6. purified TGR, DTNB reduction, TNB absorbance 405 nm; note: nearly all actives have a fitted effect of over 60% in size
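TGR 20 nM + NADPH 100 uM (dispensed conc.), cpd preinc 15 min RT; start with NADPH (500 uM addition) then DTNB (15 mM addition). Kinetic TNB absorbance, 405 nm filter. Four-parameter Hill fit across titration.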
AmpC inh detg – qHTS Inhibitors of AmpC Beta-Lactamase (assay with detergent) | P00811 | Potency, µM (top dose mostly 114 µM), for inactives: top-dose activity change, negative = inhibition, usual class: inhibitors | actives 0.041% (n = 370,000) | AmpC hydrolysis of nitrocefin, absorbance 480 nm, 0.01% Triton;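 note: 0% = no-compound wells and -100% = no-enzyme wells; nearly all actives have a fitted effect of over 25% in size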
Target sequence (P00811 whole entry, looked up): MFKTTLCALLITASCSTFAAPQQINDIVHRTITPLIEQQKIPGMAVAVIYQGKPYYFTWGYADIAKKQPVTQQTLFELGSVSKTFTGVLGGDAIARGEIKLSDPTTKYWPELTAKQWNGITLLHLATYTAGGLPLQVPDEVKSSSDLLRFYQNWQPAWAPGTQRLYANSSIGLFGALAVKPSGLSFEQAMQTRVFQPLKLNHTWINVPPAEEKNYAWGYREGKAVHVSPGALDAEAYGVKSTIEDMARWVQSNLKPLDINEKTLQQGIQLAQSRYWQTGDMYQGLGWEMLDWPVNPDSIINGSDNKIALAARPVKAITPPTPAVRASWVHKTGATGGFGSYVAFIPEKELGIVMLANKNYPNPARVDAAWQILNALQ
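20 mM phosphate pH 7.0 + 0.01% (detergent screen) or 0.0001% Triton X-100; 5.3 nM AmpC reagent; cpd preinc 15 min RT; nitrocefin (800 uM stock) to start; A480 q20 s × 4 min; Activity was normalised to no-enzyme and no-compound control wells.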
AmpC inh no detg – qHTS Inhibitors of AmpC Beta-Lactamase (assay without detergent). actives 0.52% (n = 330,000). AmpC nitrocefin hydrolysis, absorbance 480 nm, 0.0001% Triton. AID 485341, 2010. Potency, µM (top dose mostly 57.1 µM), inactives show at the top dose activity change, negative = inhibition, most hits filed as inhibitors;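 note: plate controls were no compound for no effect and no enzyme for full effect; nearly all actives have a fitted effect of over 20% in size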
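20 mM phosphate pH 7.0 + 0.01% (detergent screen) or 0.0001% Triton X-100; 5.3 nM AmpC reagent; cpd preinc 15 min RT; nitrocefin (800 uM stock) to start; A480 q20 s × 4 min; Activity was normalised to no-enzyme and no-compound control wells.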
AMA1-RON2 inh – qHTS for Inhibitors of AMA1-RON; Towards Development of Antimalarial Drug Lead: Primary Screen. Plasmodium falciparum AMA1 (3D7) - RON2 peptide interaction. AlphaScreen AMA1-biotinylated RON2 peptide binding. AID 720542, 2013. Potency, µM (top dose mostly 58.2 µM), inactives show at the highest dose activity change, negative = inhibition, actives largely listed as inhibitors. actives 0.2% (n = 360,000);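 note: 0% = vehicle wells and -100% = peptide control; nearly all actives have a fitted effect of over 45% in size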
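AMA1 (3D7) with his tag at 25 nM final met compounds first, then biotinylated RON2 peptide at 25 nM; detection used donor plus acceptor beads, 10 µg/mL apiece, read by AlphaScreen after 30 min at room temperature.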
Active calls of the source: *; ? = inconclusive; / = not tested or not shown; ! = repeats disagree; [ ] = another dose, or the depositor's remark. Unless noted, calls come from the whole dose curve; as a rule, active = well fitted curve in the direction sought with a large enough effect; inconclusive = small, poorly fitted or top-dose-only effect, or another doubt; inactive = no such curve, though single readings can be large; an effect the other way counts as inactive or inconclusive. Unless noted, % is set by controls: 0 for no effect and ±100 for the full control effect; potency is the fitted concentration of half-maximal effect.

SMILES	FMDV antiviral	Sm TGR inh	AmpC inh detg	AmpC inh no detg	AMA1-RON2 inh
COc1ccccc1CNC(=O)c1ccc(CS(=O)(=O)c2ccccc2OC)o1	-9.6%	?	3.6%	5.0%	-3.3%
Cc1nnc(SCC(=O)Nc2sccc2C(N)=O)s1	-19.6%	-8.3%	-2.8%	-16.4%	12.9%
O=C(NCCc1ccc(F)cc1)C(=O)NCC(c1ccco1)S(=O)(=O)c1cccs1 (centres undefined)	-24.4%	?	-1.7%	/	/
COc1cccc2c(=O)n(CC(=O)Nc3ccc(F)cc3F)ccc12	-1.0%	0.6%	?	25.1µM*	-0.3%
CCOc1ccc(-c2nc(CSCC(=O)N3CCN(C(=O)c4ccco4)CC3)c(C)o2)cc1	0.5%	89.1µM*	?	107.0%	-6.6%
COc1cccc(Nc2nnc(SCC(=O)Nc3sccc3C(N)=O)s2)c1	15.8µM*	/	3.1%	-44.1%	35.4%
C/C=C\C=C/C(=O)Nc1cccc(C2=NOC3(C2)C[C@H](C(N)=O)N(C(=O)c2ccc(OC)cc2)C3)c1 (some centres undefined)	7.9%	1.78µM*	-0.9%	74.0%	-3.6%
CC(C)N1C(=O)CC(Nc2cccc3cccc(N)c23)C1=O (centres undefined)	-6.6%	?	-4.5%	-49.8%	-0.7%
COc1cc(OC)c(NC(=O)C(C)n2nc(-c3ccc(C)c(C)c3)ccc2=O)cc1Cl (centres undefined)	-13.7%	0.7%	16.1%	/	/
Cc1cc(C)cc(OCCn2c(C3CC(=O)N(c4ccccc4Cl)C3)nc3ccccc32)c1 (centres undefined)	-23.8%	11.6%	10.8%	96.1%	/
Cc1ccc2sc(N(Cc3cccnc3)C(=O)CCS(=O)(=O)c3ccccc3)nc2c1C	-12.1%	35.5µM*	1.3%	/	/
CC(C)(C)OC(=O)N1CCCN(C(c2ccnc3ccccc23)c2nnnn2-c2ccc3c(c2)OCCO3)CC1 (centres undefined)	-13.6%	/	/	/	-16.8%
CCn1c(=O)c2sccc2n2c(CCC(=O)N3CCN(c4ccc(C(C)=O)cc4)CC3)nnc12	-5.3%	-0.8%	4.5%	/	/
O=C(COC(=O)/C=C/c1ccc(Br)o1)NCCCN1CCCC1=O	-1.5%	31.6µM*	?	-6.4%[11.4 µM]	23.9%
O=C(NCC(c1cccnc1)N1CCc2ccccc2C1)C(=O)Nc1ccccc1 (centres undefined)	-9.1%	1.7%	-1.5%	/	/
CCCCCCOc1ccc(/C(C)=N/NC2=NCCN2)cc1[N+](=O)[O-]	-10.7%	/	2.7%	-10.4%	-4.2%
O=c1c(-c2ccc(F)cc2)nc2cnc(Nc3ccccc3)nc2n1Cc1cccs1	-2.2%	/	/	/	/
NCC(O)c1cc(O)c(O)cc1F (centres undefined)	-2.3%	44.7µM*	?	-10.3%	?
COc1cc(CN2CCc3nc(N4CCN(c5ccccn5)CC4)ncc3C2)cc(OC)c1OC	?	-0.3%	-11.3%	/	/
Cc1ccc(S(=O)(=O)NNC(=S)NCC2CCCO2)cc1 (centres undefined)	-26.5%	12.6µM*	-3.7%	-9.2%	35.0%
CC1CCC(NC(=O)c2ccc(CS(=O)(=O)c3ccc(Cl)cc3)o2)CC1 (centres undefined)	31.6µM*	-3.5%	7.8%	/	/
CN(C)[C@@H]1C(=O)C(C(N)=O)=C(O)[C@@]2(O)C(=O)C3=C(O)c4c(O)cccc4[C@@](C)(O)C3[C@H](O)C12 (some centres undefined)	-16.0%	8.91µM*	?	-33.2%	1.41µM*!
CC(C)C(NC(=O)OCc1ccccc1)C(=O)OCC(=O)NCc1ccco1 (centres undefined)	-10.9%	28.2µM*	0.2%	-1.3%	4.5%
Cc1[nH][nH]c(=O)c1C(c1ccc(-c2ccc(Cl)c(Cl)c2)o1)c1c(C)[nH][nH]c1=O	-19.4%	39.8µM*	4.7%	-41.6%	68.2%
O=C1c2ccccc2C(Nc2ccc3c(c2)OCCO3)N1Cc1ccc2c(c1)OCO2 (centres undefined)	-2.2%	-24.7%	?	10µM*	?
SMILES	FMDV antiviral	Sm TGR inh	AmpC inh detg	AmpC inh no detg	AMA1-RON2 inh
CCCC(=O)NNc1c2ccccc2nc2ccccc12	-14.5%	-4.1%	0.4%	-25.7%	10.2%
CC1=C(C(=O)N(C(C)C)C(C)C)CC(CC(=O)NC2CC2)C(=O)N1CCC1=CCCCC1 (centres undefined)	-16.4%	/	/	/	-0.7%
COc1ccc(-n2ncc3c(N4CCN(Cc5ccccc5)CC4)ncnc32)cc1	35.5µM*	14.0%	?	-14.4%	?
COc1ccc(C2(C(=O)NCc3ccco3)CCCC2)cc1OC	-21.9%	44.7µM*	-4.0%	-15.4%	15.0%
Cc1ccc(OCC(=O)c2cc(C)c(C)cc2C)c([N+](=O)[O-])n1	-17.8%	15.8µM*	?	-9.6%	23.3%
O=C1OC(Nc2ccc(F)c([N+](=O)[O-])c2)c2ccccc21 (centres undefined)	-6.1%	-0.6%	7.9%	-6.7%	-11.9%
COc1ccc(-n2c(O)c(/C=C3\C=Nc4ccccc43)c(=O)[nH]c2=O)cc1	-10.4%	-46.3%	-13.9%	-26.5%	4.5%
CC1CCCN(C(=O)CCS(=O)(=O)c2ccc3c(c2)n(C)c(=O)c(=O)n3C)C1 (centres undefined)	-6.5%	0.8%	10.3%	-6.1%	2.3%
Cc1nn(S(=O)(=O)c2cccs2)c(C)c1Sc1ccc([N+](=O)[O-])cc1	14.1µM*	9.9%	-12.0%	-20.8%	-17.9%
c1ccc(C(O[C@H]2CCCN(CCc3ccc4c(c3)OCO4)C2)c2ccccc2)cc1	-23.9%	/	/	/	/
CCOc1ccc(Cl)cc1C(c1c(C)[nH][nH]c1=O)c1c(C)[nH][nH]c1=O	43.8%	?	-0.2%	-36.9%	-1.2%
CSc1ncc(CN2CCCC(C(=O)Nc3ccc(-c4ccco4)cc3)C2)cn1 (centres undefined)	-13.5%	17.8µM*	1.2%	27.0%	-12.9%
COc1ccc(NC(=O)Cn2c(=O)n(Cc3ccccc3Cl)c(=O)c3cc(OC)c(OC)cc32)cc1OC	5.1%	0.3%	22.9%	/	/
CCCCc1ccc(NC(=O)N2CCN(c3cc(C)nc4ccccc34)CC2)c(C)c1	35.5µM*	1.1%	-2.3%	-9.3%	7.5%
Cc1c(CBr)[n+](=O)c2c(n1[O-])C(Br)CCC2Br (centres undefined)	-11.6%	3.98µM*	-5.7%	-10.6%	-23.6%
Cc1cc(N2C(=O)C(=O)/C(=C(/O)c3ccccc3)C2c2cccs2)no1 (centres undefined)	-1.0%	39.8µM*	?	-18.4%	-17.5%
COc1ccc(/C=C/C(=O)C2C(=O)C=C(C)OC2=O)cc1O (centres undefined)	-9.2%	-28.2%	-12.1%	-58.3%	8.2%
O=S(=O)(Nc1nc(-c2ccco2)c(-c2ccco2)s1)c1ccc(F)cc1F	-22.8%	/	/	/	-9.9%
Cc1cc(C(=O)Nc2ccc(Cl)cc2)c(C)n1-c1ccccc1	?	50.1µM*	-3.0%	-50.8%	-9.2%
O=C(COC(=O)c1ccc(S(=O)(=O)NCc2ccco2)cc1)NCCC1=CCCCC1	-13.3%	44.7µM*	-0.5%	-42.8%	-3.8%
CC(C)Cn1c(N)c(C(=O)CSc2nc3ncc(Cl)cc3[nH]2)c(=O)n(C)c1=O	15.8µM*	3.2%	-22.7%	-34.5%	-1.1%
O=C(N/N=C/c1cc(Br)c(Br)o1)c1ccc2c(c1)OCCO2	4.6%	11.2µM*	0.3%	-51.2%	2.9%
O=C(CCCO)NNc1c2ccccc2nc2ccccc12	-3.2%	1.3%	-9.5%	-0.1%	11.2%
